Drawing on PubChem BioAssay AID1565 (Sanford-Burnham Center for Chemical Genomics, 2009), this text covers inhibition for 26 compounds.

Out of some 290,000 compounds screened, about 3,200 (1.1%) were called active. Many of the other results were omitted from the sample, so actives are more common in it than they were. Unmarked numbers belong to inactive results. No stated cut-off is given here; in the data, active means inhibition above about 60%; inactive means the rest.

In the assay the target is Phosphoethanolamine/phosphocholine phosphatase (Homo sapiens) (UniProt Q8TCT1). The experiment in a line: PubChem AID 1565. The conditions noted are these: recombinant PHOSPHO1, absorbance phosphatase assay; at 13.3 µM; stronger effect = higher value.
Chain of Phosphoethanolamine/phosphocholine phosphatase (Homo sapiens) (Q8TCT1 whole entry, looked up): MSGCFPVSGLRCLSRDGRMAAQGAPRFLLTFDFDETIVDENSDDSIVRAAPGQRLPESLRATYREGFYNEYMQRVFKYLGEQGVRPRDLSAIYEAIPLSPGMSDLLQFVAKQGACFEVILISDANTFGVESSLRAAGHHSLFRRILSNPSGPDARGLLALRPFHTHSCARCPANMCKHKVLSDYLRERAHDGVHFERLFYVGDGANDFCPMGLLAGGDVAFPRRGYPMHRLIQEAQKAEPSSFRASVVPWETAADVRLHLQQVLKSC
For `CC(Oc1ccc2ccccc2c1)C(=O)NNC(=S)NC(=O)c1ccco1` (stereo unspecified), the inhibition was 96.9% (active).
For `COc1ccc(C(=O)OCC(=O)NCCCc2ccccc2)cc1OC` the value was 17.9%; for `Cc1ccc(-n2c(Cc3cccs3)nnc2SCC(=O)OC(C)C)cc1`, 4.6%; for `CCOc1cccc(C(=O)Nc2nnc(-c3cccs3)s2)c1`, 8.6%.
The result for `Cc1cc(C)nc(SCC(=O)c2ccc(Cl)cc2)n1` reads 27%.
For the compound `Cc1ccc(C2Nc3cccc4cccc(c34)N2)cc1`, the inhibition was 13.8%.
For the compound `O=C(NNS(=O)(=O)c1ccc(F)cc1)C1CCCCC1`, the inhibition is 18.4%.
`Cc1[nH]c(C)c(S(=O)(=O)N2CCN(c3cccc(C(F)(F)F)c3)CC2)c1C(=O)N1CCCC1`: the inhibition was 12.1%.
The result for `Cc1ccc(-n2c(-c3ccc(Cl)cc3)n[nH]c2=S)cc1` reads -46.5%.
Turning to `CCOC(=O)c1ccc(Nc2cc(C)nc3nc(C)nn23)cc1`, the inhibition was -1.2%.
For `S=C(NCCc1ccccc1)Nc1ccccc1` the value was 22.6%; for `CCn1c(SCCC(C)C)nnc1-c1c[nH]c2ccccc12`, 0.7%; for `COCCOC(=O)c1sc(=S)n(CCOC)c1N`, 76.4% (active).
For `Cc1cc(C)n2nc(SCC(N)=O)nc2n1` the value was 35.9%; for `O=[N+]([O-])c1ccc2c(c1)Nc1nc3ccccc3nc1N2`, 29.5%.
For the compound `CCCCSc1nc2ccccc2[nH]1`, the inhibition is 11.7%.
With `CC(C)Cc1nnc(NC(=O)CN2C(=O)NC3(CCCCC3)C2=O)s1`, the inhibition was 24%.
For the compound `O=C(NCc1ccccc1)c1onc(CSc2nc3ccccc3[nH]2)c1C(=O)NCc1ccccc1`, the inhibition was 15.1%.
The result for `O=C(COc1ccc(Cl)cc1Cl)NCCCNC(=O)c1cnccn1` reads 44.9%; that for `COc1ccccc1C(=O)N1C(CC(=O)Nc2ccccc2C)C(=O)NC2CCCCC21` (stereo unspecified), 17.1%; that for `Cc1ccc(OCC(=O)N/N=C\c2ccco2)c(C)c1`, 61.1% (active).
On to `O=C(NCc1ccc(Cl)cc1)c1cc2c(nc3sccn32)s1`, for which the inhibition is 66.1% (active).
On to `N#Cc1ccccc1-n1c(N)c(C(=O)N2CCCC2)sc1=S`, for which the inhibition was -13.6%.
On to `Cc1c(Cl)cnc(NC(=O)COC(=O)c2ccc(S(=O)(=O)NCc3ccco3)cc2)c1Cl`, for which the inhibition was -11.7%.
In the case of `CCCc1ccc(OCC(=O)NNC(=S)NC(=O)c2ccco2)cc1`, the inhibition was 96.9% (active).
For `CC(C)(CNC(=O)c1ccc(Cl)c(S(=O)(=O)N2CCc3ccccc3C2)c1)N1CCOCC1` the value was 38.5%.
